An excerpt weighted towards active compounds, which were near 3.2% of everything screened.
rRNA inh HTS = inhibits bacterial ribosomal RNA function over humanized ribosomes | AID 720706 | E. coli WT GFP vs humanized-ribosome RFP mutants, fluorescence, 24 h; active compounds read low; DMSO median 0, no signal -100 | 1.6% of 350,000 active | GFP signal change (wild-type ribosome), % (no concentration beside the values);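 active = significant combined selectivity score with lowered wild-type GFP, culture density cut under 30%, mutant RFP and density less affected; inactive = any of these conditions unmet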
GSIS activator = GLuc luminescence reporter in INS-1E cells, primary screen for activators of glucose-dependent secretion of insulin; activation, % at 16.6 µM; INS-1E GLuc reporter insulin secretion, 2-3 h; 0.61% of 370,000 active;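 active = lowest replicate activation of at least 40%, so every replicate reaches that level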;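 also: 0% = median of neutral control wells and 100% = median of IBMX positive control wells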
ERAP1 HTS inh = blocks human ERAP1 aminopeptidase activity | recombinant ERAP1, Leu-AMC fluorescence, 60 min | inhibition, % at 10.7 µM | 0.15% of 340,000 active;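 active = mean replicate inhibition of at least 30%, or all replicates individually reaching that 30% level; inactive = mean below 30% and not every replicate reaching it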;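 also: 0% = neutral control wells and 100% = L-leucinethiol positive control wells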
Target sequence (Q9NZ08 whole entry, looked up): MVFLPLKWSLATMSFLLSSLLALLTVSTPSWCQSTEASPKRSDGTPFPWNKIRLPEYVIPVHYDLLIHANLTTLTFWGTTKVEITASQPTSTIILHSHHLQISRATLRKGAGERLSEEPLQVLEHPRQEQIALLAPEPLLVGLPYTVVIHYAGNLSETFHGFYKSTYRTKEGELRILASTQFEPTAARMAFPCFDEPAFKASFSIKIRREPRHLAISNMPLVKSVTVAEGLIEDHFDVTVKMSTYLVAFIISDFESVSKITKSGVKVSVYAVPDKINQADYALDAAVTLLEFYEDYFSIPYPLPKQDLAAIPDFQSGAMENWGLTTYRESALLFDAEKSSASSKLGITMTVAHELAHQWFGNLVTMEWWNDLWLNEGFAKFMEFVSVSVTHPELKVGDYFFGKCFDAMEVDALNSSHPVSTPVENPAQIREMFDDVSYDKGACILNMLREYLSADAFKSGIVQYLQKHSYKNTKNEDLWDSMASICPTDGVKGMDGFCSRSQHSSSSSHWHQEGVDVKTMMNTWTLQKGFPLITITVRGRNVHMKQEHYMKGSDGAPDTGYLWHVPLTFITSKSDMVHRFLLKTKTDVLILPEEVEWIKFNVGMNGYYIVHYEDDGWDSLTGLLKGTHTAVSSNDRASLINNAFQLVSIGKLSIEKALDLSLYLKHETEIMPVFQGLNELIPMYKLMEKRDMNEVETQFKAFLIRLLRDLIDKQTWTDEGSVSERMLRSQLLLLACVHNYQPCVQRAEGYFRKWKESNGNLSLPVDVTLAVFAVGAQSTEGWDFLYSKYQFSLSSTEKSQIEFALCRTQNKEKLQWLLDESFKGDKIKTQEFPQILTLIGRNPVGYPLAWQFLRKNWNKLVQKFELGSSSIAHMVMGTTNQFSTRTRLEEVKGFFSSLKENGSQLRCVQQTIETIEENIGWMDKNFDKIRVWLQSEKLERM
PGC1a acetyl inh = modulators of PGC1a acetylation; U2OS PGC1a acetylation, AlphaScreen anti-acetyl-lysine; with virally co-expressed GCN5 acetyltransferase; inhibition, % at 15.6 µM; 0.17% of 350,000 active; AID 651687;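 active = every replicate shows inhibition of at least 40%; inconclusive = mean inhibition at least 40% but some replicate below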;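 also: 0% = neutral control wells and 100% = positive control wells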
CaV13 ICDI inh = Disruptors of the CACNA1D IQ motif to Ca2+-dependent inactivation inhibitor domain association, primary screening, Förster resonance energy transfer in intact living …. 0.098% of 340,000 active. HEK cells, CFP/YFP FRET ICDI-IQ, plate reader, 10 min; percent FRET-ratio fall versus neutral wells. AID 743397. inhibition, % at 12.3 µM;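 active = mean replicate inhibition of at least 30% and at least 1% of replicates passing that level; inconclusive = only one of the two criteria is met; inactive = neither criterion is met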;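 also: 0% = median of the neutral control wells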
DENV2 CPE = DENV2-induced cell death inhibition | DENV2-infected cells, cytopathic effect rescue, plate reader | 1.7% of 350,000 active | AID 651640 | CPE inhibition, % at 9.99 µM; in the data active = CPE inhibition above about 20%, passing the limit was not always enough; inconclusive = no clear call, values can overlap the other calls; tested in BHK-21 cells;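 also: 0% = median of neutral control wells and 100% = median of positive control wells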
* = called active by the depositor.

Results for C[C@@H]1CN([C@H](C)CO)C(=O)c2cccc(N(C)C)c2O[C@@H]1CN(C)Cc1ccc(C(=O)O)cc1 ?
rRNA inh HTS: 2; GSIS activator: 3; ERAP1 HTS inh: 1; PGC1a acetyl inh: -3; DENV2 CPE: 10

How did COc1ccc(S(=O)(=O)N(C)C[C@H]2Oc3c(NS(C)(=O)=O)cccc3C(=O)N([C@@H](C)CO)C[C@H]2C)cc1 do in these assays?
rRNA inh HTS: 4; GSIS activator: 2; ERAP1 HTS inh: 3; PGC1a acetyl inh: -14; DENV2 CPE: -5

What do the screens show for `COC(=O)c1sc(N2C(=O)C(=O)/C(=C(/O)c3ccccc3)C2c2ccco2)nc1C` (stereo not drawn)?
rRNA inh HTS: -34*; GSIS activator: 3; ERAP1 HTS inh: 5; CaV13 ICDI inh: -8; DENV2 CPE: -6

What do the screens show for `COc1ccc(C(=O)NNC(=O)c2cccc(F)c2)cc1`?
rRNA inh HTS: -23*; GSIS activator: 5; ERAP1 HTS inh: 6; CaV13 ICDI inh: -7; DENV2 CPE: 1

Results for CC(=O)OC[C@@H]1CN(Cc2ccccc2)C[C@H](n2cnc3c(N(C)C(C)C)ncnc32)O1 ?
rRNA inh HTS: 6; GSIS activator: -11; ERAP1 HTS inh: -3; CaV13 ICDI inh: 45*; DENV2 CPE: -9

Results for CC(C)c1cn(CC[C@H]2CC[C@@H](NC(=O)c3cccc(F)c3)[C@H](CO)O2)nn1 ?
rRNA inh HTS: 0; GSIS activator: 3; ERAP1 HTS inh: 1; PGC1a acetyl inh: 3; DENV2 CPE: 19

How did O=C1O[C@@H](c2ccccc2)[C@@H](c2ccccc2)N2[C@@H](c3ccc(O)cc3)[C@]3(C(=O)Nc4ccc(C#CC5(O)CCCCCC5)cc43)[C@@H](C(=O)NC[C@H](O)c3ccccc3)[C@H]12 do in these assays?
ERAP1 HTS inh: 2; PGC1a acetyl inh: 10; DENV2 CPE: 1

Results for Cc1cc(C)n(-c2ccc(NC(=O)C3CCCCN3C(=O)c3ccoc3)cc2)n1 (stereo not drawn) ?
rRNA inh HTS: 1; GSIS activator: -2; ERAP1 HTS inh: -7; DENV2 CPE: 36*

What do the screens show for `N#C[C@H]1[C@@H](c2ccc(C3=CCCCC3)cc2)[C@H](CO)N1S(=O)(=O)c1cccc(F)c1`?
rRNA inh HTS: 1; GSIS activator: 0; ERAP1 HTS inh: 3; PGC1a acetyl inh: 4; DENV2 CPE: -11

What do the screens show for `COc1ccc(CCC(C)NCc2ccc(F)cc2)cc1` (stereo not drawn)?
rRNA inh HTS: 7; GSIS activator: 8; ERAP1 HTS inh: 1; CaV13 ICDI inh: 23; DENV2 CPE: 33*

What do the screens show for `C=C1SC(Nc2c(C)cccc2C)=NC12CCCCC2`?
rRNA inh HTS: -22*; GSIS activator: -20; PGC1a acetyl inh: -1; CaV13 ICDI inh: -4; DENV2 CPE: 0

What do the screens show for `CO[C@@H]1CN(C)C(=O)c2cc(NC(=O)c3ccc4c(c3)OCO4)ccc2OC[C@@H](C)N(CC2CC2)C[C@@H]1C`?
rRNA inh HTS: 0; GSIS activator: 9; ERAP1 HTS inh: 4; PGC1a acetyl inh: -4; DENV2 CPE: 77*

What do the screens show for `C[C@@H]1CN([C@@H](C)CO)C(=O)c2cc(-c3cccc(F)c3)cnc2O[C@H]1CN(C)C(=O)C1CC1`?
rRNA inh HTS: -2; GSIS activator: -7; PGC1a acetyl inh: -9

Results for CN1C(=O)[C@@](O)(c2cn(C)c3ccccc23)c2cc(F)ccc21 ?
rRNA inh HTS: 0; GSIS activator: 11; CaV13 ICDI inh: -6; DENV2 CPE: 5

Results for CN(C)CCNc1ncnc2c1sc1nc(-c3ccccc3)c3c(c12)CCCC3 ?
rRNA inh HTS: -59; GSIS activator: 193*; ERAP1 HTS inh: -9; PGC1a acetyl inh: 18; CaV13 ICDI inh: -2; DENV2 CPE: -6

What do the screens show for `CNC(=O)C[C@H]1CC[C@H]2[C@@H](COc3ccc(NC(=O)c4ccc(OC)cc4)cc3C(=O)N2C)O1`?
rRNA inh HTS: -1; GSIS activator: 8; ERAP1 HTS inh: 7; PGC1a acetyl inh: 0; DENV2 CPE: 2

What do the screens show for `COc1cccc(NC(=O)N2CC(=O)N3[C@H](CO)[C@H](c4ccc(C#CC5CCCC5)cc4)[C@@H]3C2)c1`?
rRNA inh HTS: 2; GSIS activator: -3; ERAP1 HTS inh: 1; PGC1a acetyl inh: 5; DENV2 CPE: 6

What do the screens show for `CC(=O)N(C)C[C@@H]1Oc2c(NS(C)(=O)=O)cccc2C(=O)N(C)C[C@@H]1C`?
rRNA inh HTS: 3; GSIS activator: -1

From PubChem BioAssay
